This is a sample that favours compounds with a hit; in the whole collection about 1.6% have one here.
Vif inh = inhibitors of HIV Vif; HEK293T cells, Vif self-association by quenched fluorescence, imaging, 24 h; inhibition, % at 7.49 µM; 340,000 tested, 0.35% active; AID 602346; in the data active = inhibition above about 50%, passing the limit was not always enough; inconclusive = no clear call, values can overlap the other calls; inactive = below about 31%
RAD54 inh = RAD54 (human) branch migration inhibition; Q92698; RAD54 Holliday junction branch migration, FAM/BHQ fluorescence; inhibition, % at 10.4 µM; 360,000 tested, 0.14% active; AID 602329;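 active = mean normalized replicate activity at least 40 and at least half of replicates scoring 40 or more; inconclusive = only one of the two criteria met; inactive = mean below 40 and under half of replicates reaching 40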;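 note: 0% = median of neutral control wells and 100% = median of positive control wells; inhibitors cause a drop in the FAM fluorescence signal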
Target sequence (Q92698 whole entry, looked up): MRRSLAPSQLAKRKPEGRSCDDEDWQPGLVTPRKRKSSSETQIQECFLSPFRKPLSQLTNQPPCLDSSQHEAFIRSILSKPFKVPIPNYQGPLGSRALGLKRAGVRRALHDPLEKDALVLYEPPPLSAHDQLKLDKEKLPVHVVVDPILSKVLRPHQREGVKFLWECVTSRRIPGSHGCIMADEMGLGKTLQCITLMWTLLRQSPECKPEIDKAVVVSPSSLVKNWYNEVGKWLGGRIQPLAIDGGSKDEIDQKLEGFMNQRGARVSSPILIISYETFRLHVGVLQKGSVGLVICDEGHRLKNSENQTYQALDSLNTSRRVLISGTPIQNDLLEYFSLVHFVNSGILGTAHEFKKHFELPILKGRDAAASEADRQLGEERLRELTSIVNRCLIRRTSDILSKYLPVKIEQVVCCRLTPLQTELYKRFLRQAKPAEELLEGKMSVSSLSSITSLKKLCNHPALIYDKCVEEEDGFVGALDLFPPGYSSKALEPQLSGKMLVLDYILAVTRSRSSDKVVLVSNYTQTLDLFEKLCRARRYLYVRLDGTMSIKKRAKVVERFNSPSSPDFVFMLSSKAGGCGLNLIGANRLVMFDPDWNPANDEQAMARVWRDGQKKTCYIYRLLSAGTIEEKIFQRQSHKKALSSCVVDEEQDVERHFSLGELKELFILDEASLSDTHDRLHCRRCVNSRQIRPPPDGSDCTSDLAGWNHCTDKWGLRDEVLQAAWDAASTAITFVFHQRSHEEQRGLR
Glyco luc inh = blocks N-linked glycosylation in D54 reporter cells. D54 ERlucT glycosylation luciferase reporter, 24 h; percent of 100 nM tunicamycin response. reporter increase, % at 12.5 µM. 360,000 tested, 0.23% active. AID 588692;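 active = mean luciferase reporter signal, scaled so untreated is 0 and the glycosylation-blocking control 100, at or above a set limit in every replicate; inconclusive = mean reaches the limit but not every replicate does; inactive = mean below the limit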;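 note: luciferase carries N-glycosylation sites so blocking glycosylation raises the light; 0% = median of neutral control wells and 100% = median of 100 nM tunicamycin wells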
Myeloid diff MLP = myeloid differentiation induction. ER-HoxA9 myeloid progenitors, lysozyme-GFP differentiation, flow cytometry. calls only at 10 µM. 360,000 tested, 1% active. AID 624256;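 active = normalized GFP-positive differentiation at or above the plate's own cutoff, the solvent-only control mean plus 3 SD; inconclusive = no clear call, values can overlap the other calls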;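 note: cells exposed to compound for four days before flow analysis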
ABCB6 inh MLPCN = inhibitors of human ABC transporter ABCB6; AID 602162; K562-ABCB6 porphyrin accumulation, flow cytometry, 1 h; active compounds read low; Q9NP58; 360,000 tested, 0.19% active; fluorescence ratio to DMSO, % at 10 µM;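 active = fluorescence ratio to DMSO below 75%, the collection mean minus 3 SD; inconclusive = too few cells collected in the well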;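 note: signal is porphyrin accumulated inside mitochondria; 100% equals median channel fluorescence of DMSO control wells; lower ratio means ABCB6 inhibition with less porphyrin fluorescence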
The depositor's hits bear a star; i = inactive; ? = inconclusive; . = no result shown; + = active, no number.

SMILES | Vif inh | RAD54 inh | Glyco luc inh | Myeloid diff MLP | ABCB6 inh MLPCN
COc1ccccc1CNC(=O)C[C@H]1C[C@H]2c3cc(NC(=O)Cc4ccncc4)ccc3O[C@H]2[C@H](CO)O1 | . | -23.3 | . | . | .
CNC(=O)C[C@H]1CC[C@H]2[C@H](COc3ccc(NC(=O)c4ccc(C(F)(F)F)cc4)cc3C(=O)N2C)O1 | . | -4.6 | . | . | .
Cc1ccc(Cn2c(C(C)Nc3nc(-c4ccc(Cl)cc4)cs3)nc3cc(C(=O)NCCCO)ccc32)cc1 (stereo unspecified) | -3.8 | -2.6 | 1.6 | + | 101.0
COc1ccc(Cc2nnc(Nc3ccccc3)s2)cc1Br | 107.3* | 14.4 | 0.1 | + | 109.0
C[C@@H]1CN([C@@H](C)CO)C(=O)c2cc(C3=CCCCC3)cnc2O[C@@H]1CN(C)Cc1ccncc1 | . | 10.2 | . | . | .
CN1CCN(S(=O)(=O)c2cccc(C(=O)Nc3cc(C(F)(F)F)ccc3N3CCCCC3)c2)CC1 | -11.8 | . | -4.4 | + | 99.0
O=c1oc(/C=C/c2ccc([N+](=O)[O-])s2)nc2ccccc12 | i | -15.3 | 9.2 | + | 145.0
Cn1c(=O)[nH]c(=O)c2c1nc(NN)n2CCOc1ccccc1 | 0.3 | -10.4 | 61.4* | i | 98.0
CSc1ccc(CN(C)CC(=O)NCCc2ccccc2)cc1 | 69.3* | 7.0 | 0.4 | i | 94.0
Cc1c(NC(=O)c2ccc(Cl)c([N+](=O)[O-])c2)cccc1-n1cnnn1 | 55.9* | -3.9 | -2.4 | i | 102.0
COC(=O)COc1ccc(/C=N/NC(=O)CN(c2ccccc2OC)S(=O)(=O)c2ccccc2)cc1 | 56.6* | -1.7 | -10.7 | i | 101.0
COc1ccc2c(c1)N(C)/C(=C/c1cccc[n+]1C)S2 | . | 51.1* | 8.3 | ? | 416.0
COc1ccc(/C=N/Nc2cc(C)nc3ccc(OC)cc23)c(OC)c1 | 92.3* | 94.7* | -23.2 | . | 112.0
CN(C)CCCNCCCNC(=O)c1ccncc1 | -26.0 | -10.9 | 1.3 | + | 98.0
O=[N+]([O-])c1ccc(N/N=C/c2c[nH]c3ccccc23)c(S(=O)(=O)Nc2ccc(Cl)cc2)c1 | i | 2.9 | 0.2 | + | 398.0
CCOC(=O)CCC(=O)O[C@H]1[C@H](O[C@@H]2[C@@H](C)[C@H](O[C@H]3C[C@@](C)(OC)[C@@H](O)[C@H](C)O3)[C@@H](C)C(=O)O[C@H](CC)[C@@](C)(O)[C@H](O)[C@@H](C)C(=O)[C@H](C)C[C@@]2(C)O)O[C@H](C)C[C@@H]1N(C)C | 2.7 | -0.8 | -0.3 | + | 676.0
Cn1c(SCC(=O)c2ccc(F)cc2)nnc1-c1cnccn1 | 121.8* | -1.3 | 4.3 | i | 97.0
COCCn1c(N2CCN(c3ccc(OC)cc3)CC2)nc2c1c(=O)[nH]c(=O)n2C | -2.2 | -3.3 | 0.4 | i | 94.0
COC(=O)c1ccc(-n2c(C)cc(C(=O)CCl)c2C)cc1 | 4.6 | -3.3 | 12.0 | i | 109.0
O=C(O)C1CCCN1C(=O)c1cccs1 (stereo unspecified) | 4.1 | 0.6 | 0.9 | i | 89.0
Cc1cc(O)ccc1C1(c2ccc(O)cc2C)OC(=O)c2ccccc21 | 14.8 | 9.6 | 0.5 | i | 110.0
CC(=O)Nc1cccc(-c2ccnc3c2CC(C(=O)Nc2cccc(OC(F)(F)F)c2)O3)c1 (stereo unspecified) | -1.2 | -1.6 | 1.4 | i | 100.0
Cc1ccc(C)c(C(=O)COC(=O)c2ccc(C)c(S(=O)(=O)N3CCOCC3)c2)c1 | 58.9* | 2.1 | 0.1 | i | 98.0
CCC(CN(C)C)Oc1cc(NCc2ccccc2)c2ncn(C(C)C)c2c1 (stereo unspecified) | 40.8 | 70.0* | -3.8 | + | 139.0
CO[C@H]1CN(C)C(=O)c2ccc(NC(=O)Cc3ccccc3)cc2OC[C@@H](C)N(C)C[C@H]1C | . | 5.6 | . | . | .
SMILES | Vif inh | RAD54 inh | Glyco luc inh | Myeloid diff MLP | ABCB6 inh MLPCN
CN(C(=O)c1ccc(NC(=O)Cc2ccc(NC(=O)C3CCN(C(=O)CCc4ccccc4)CC3)cc2)cc1)C1CC1 | 11.9 | 2.1 | -0.8 | i | 93.0
O=C(C[C@@H]1C=C[C@@H](NS(=O)(=O)c2ccccc2)[C@@H](CO)O1)N1CCc2ccccc2C1 | . | 6.0 | . | . | .
COc1ccc(S(=O)(=O)Nc2ccc3c(c2)C(=O)N([C@@H](C)CO)C[C@@H](C)[C@@H](CN(C)Cc2ccc(C(F)(F)F)cc2)O3)cc1 | . | -3.2 | . | . | .
O=C1CCCC2=C1C(c1ccco1)Nc1ccc3ccccc3c12 (stereo unspecified) | -9.3 | -3.8 | 1.0 | + | 106.0
COCCN(C(=O)CCC(=O)Nc1nccs1)C(C(=O)NC(C)(C)C)c1ccc(F)cc1 (stereo unspecified) | -3.1 | 0.8 | 0.4 | i | 95.0
Cc1ccc2nc3c(cc(C(N)=S)c(=N)n3CCCOC(C)C)c(=O)n2c1 | 6.3 | 14.6 | 36.8* | + | 110.0
Cc1ccc2nc3c(cc(C(=O)NCCc4ccccc4)c(=N)n3CCN3CCOCC3)c(=O)n2c1 | 12.9 | 10.3 | 4.1 | + | 92.0
Cc1cccc(OCC(=O)N/N=C\c2cccn2C)c1C | 8.5 | -7.7 | -2.0 | i | 67.0*
CCCN1CCN(CCCNC(=O)C2CCN(c3nnc(-n4cccc4)s3)CC2)CC1 | 0.5 | -6.2 | 0.2 | i | 101.0
CS(=O)(=O)NCCNC(=O)c1cc(OCC(F)(F)F)ccc1OCC(F)(F)F | 1.4 | . | 0.1 | i | 100.0
CCN(C[C@H]1[C@H](c2ccccc2)[C@@H](CO)N1C(C)=O)C(=O)NC(C)C | . | -1.5 | . | . | .
CCOc1ccc(-n2c(C)cc(C(=O)CCl)c2C)cc1 | -1.2 | 1.1 | 40.7* | . | 104.0
CN(C)CC#Cc1cccc(-c2nc(C(=O)N3CCN(C)CC3)cc3c2[C@@H](CCO)N(S(=O)C(C)(C)C)C3)c1 (stereo partly specified) | . | -0.2 | . | . | .
O=S1(=O)N=C(N(CCO)/N=C/c2ccc(Cl)cc2)c2ccccc21 | -4.7 | -7.9 | -0.5 | i | 109.0
CN(C)c1cc[n+](Cc2c(Cl)cccc2Cl)cc1 | 3.1 | -14.5 | 3.4 | + | 97.0
Nc1ncnc2c1ncn2[C@@H]1O[C@H](COP(=O)(O)O)[C@@H](O)[C@H]1O | 106.1* | -3.2 | 0.6 | i | 99.0
COc1ccc(-c2nn(-c3ccccc3)cc2C(=O)NC(=S)NNC(=O)c2ccncc2)cc1 | 59.6* | 0.6 | -4.5 | i | 100.0
CN=C1c2cc3c(Br)c(OC)ccc3n2CCN1C | -2.5 | 33.7 | -2.7 | i | 98.0
C[C@H](O)C#Cc1ccc2c(c1)O[C@H](CN(C)Cc1ccc(-c3ccccc3)cc1)[C@H](C)CN([C@@H](C)CO)S2(=O)=O | . | 2.1 | . | . | .
COCCCN1C(=O)C(CC(=O)NCc2cccc3ccccc23)CC(C(=O)N2CCOCC2)=C1C (stereo unspecified) | 66.8* | 2.9 | 1.2 | i | 99.0
COc1ccccc1CNC(=O)C[C@H]1CC[C@@H]2[C@H](COC[C@@H](O)CN2C(=O)Nc2ccc(F)cc2)O1 | . | 10.4 | . | . | .
Cc1ccccc1OCC(=O)N/N=C/c1cccn1C | 8.1 | 2.9 | -1.1 | i | 94.0

Screens: PubChem, several laboratories
